HCMV antiviral – inhibitors of human cytomegalovirus; 410,000 compounds, 4.5% hits; activity change, negative = inhibition, % at 57.5 µM; HFF cells, HCMV-luciferase reporter, 72 h; active compounds read low; AID 1259415; in the data active = activity change below about -60%; inconclusive = no clear call, values can overlap the other calls; inactive = above about -39%
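Two compound doses tested in HFFs infected with HCMV-luciferase, MOI 1 PFU/cell, 72 h at 37C. Lysate luminescence read with OneGlo; data normalized against buffer-only and 10uM Salinomycin inhibitor controls.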
Vaccinia Venus – inhibitors of vaccinia virus (Venus reporter) | Vaccinia virus Venus reporter expression, fluorescence | Potency, µM (top dose mostly 36.5 µM), for the others: top-dose activity change, negative = inhibition, actives largely listed as inhibitors | 330,000 compounds, 0.46% hits; calls by dose curve; tested in A549 cells; also: potency is read from the fitted curve at half-maximal effect; nearly all actives have a fitted effect of over 30% in size
HCV inhibitor – HCV inhibition. Huh7.5.1 HCVcc-Cre infection, luciferase reporter, 44 h. Potency, µM (top dose mostly 41.8 µM), for inactives: top-dose activity change, negative = inhibition, usual class: inhibitors. 340,000 compounds, 3.4% hits; active = well fitted inhibition curve with a large enough effect; inconclusive = small, poorly fitted or top-dose-only effect, or another doubt; inactive = no such curve, though single readings can be large or run the other way; also: potency is read from the fitted curve at half-maximal effect
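Antiviral activity was scored by luciferase reporter output from cells infected with HCVcc-Cre (~0.5 moi) in presence of compound, 44 h infection period, cells seeded 1,000/well 4 h prior.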
Vaccinia mCherry – inhibitors of vaccinia virus infection (mCherry reporter signal). Vaccinia virus mCherry reporter infection, fluorescence. Potency, µM (titrated, usually from 36.5 µM), for the others: at the top dose activity change, negative = inhibition, usual class: inhibitors. 310,000 compounds, 0.63% hits; calls by dose curve; tested in A549 cells; also: potency is read from the fitted curve at half-maximal effect; nearly all actives have a fitted effect of over 35% in size
FMDV antiviral – blocks foot and mouth disease virus; FMDV antiviral cell-based qHTS; Potency, µM (titrated, usually from 57.9 µM), for inactives: at the top dose activity change, negative = inhibition, most hits filed as inhibitors; 410,000 compounds, 1.2% hits; calls by dose curve; tested in HEK293T cells; also: read-out not given here; potency is read from the fitted curve at half-maximal effect; nearly all actives have a fitted effect of over 45% in size
The depositor's hits bear a star; i = inactive; u = inconclusive; x = no result given; + = active, no number; ! = not active in a repeat; [ ] = another dose, or the depositor's remark. Hits are enriched below; roughly 7.3% of the tested compounds scored in any of these assays. % is scaled to controls: 0 for no effect and ±100 for the full control effect.

SMILES | HCMV antiviral | Vaccinia Venus | HCV inhibitor | Vaccinia mCherry | FMDV antiviral
C=CCOC(=O)C1=C[C@@H](c2csc3ccccc23)[C@H](CCCO)[C@@H](OCC)O1 | -21 | -10% | 13% | i | -14%
COC(=O)c1c(-c2ccc3ccccc3c2)csc1NC(=O)Cc1ccc(OC)c(OC)c1 | -83* | u | u | x | 10µM*
CC1(C)CCN2CCC(C)(C)c3c(O)ccc1c32 | -91* | x | -24% | x | u
Cc1ccc(OCc2nnc(SCC(=O)c3ccccc3)n2Cc2ccco2)cc1 | 19 | u | u | x | u
CCN1CCN(CCCNC(=O)CCc2nc(-c3ccc(OC)cc3)no2)CC1 | -20 | x | -9% | x | 11%
Cc1ccc(-n2c(Cl)c(Cl)nc(Cl)c2=O)cc1 | x | u | 7.1µM* | u | 7.1µM*
COC(=O)c1cc(S(=O)(=O)NCC2CCN(Cc3ccc(F)cc3)CC2)c[nH]1 | 0 | -12% | -6% | -24% | 2%
CCc1ccc(C(=O)COC(=O)c2cc([N+](=O)[O-])ccc2N2CCOCC2)cc1 | -35 | -22% | 1µM* | u | -4%
N=c1c(-c2nc3ccccc3[nH]2)cc(C(=O)c2cccs2)nn1-c1ccccc1 | x | x | -2% | x | u
CCOc1ccc2nc(NC(=O)c3cccc(-c4cc5ccccc5oc4=O)c3)sc2c1 | -30 | u | u | u | 5%
Cc1cc(C(C)(C)C)ccc1OC(=O)C1=CC=CN2CCS(=O)(=O)N=C12 | -39 | -11% | 5% | -12% | 24%
O=c1c(Cl)c(Cl)cnn1Cc1nnc(-c2ccc(Cl)cc2)o1 | u | u | 10µM* | u | u
O=S(=O)(c1ccc(Cl)cc1)N1CCC(N2CCOCC2)CC1 | -6 | x | -17% | x | -23%
CCCCc1ncc(CN2CCC(CC3CCCCO3)(C(=O)OCC)CC2)[nH]1 (stereo not drawn) | -25 | -9% | 7% | i | 16%
CCN1C(=O)C(=Cc2ccc(C)s2)C(=O)N(CC)C1=S | 32 | 18% | 5% | 9% | 40µM*
CCCNC(=O)C1(C)CCCN(C(=O)c2ccccc2OC(F)(F)F)C1 (stereo not drawn) | u | 4% | x | 9% | -14%
CC(=O)Nc1sc(N/N=C\c2ccc(O)cc2)nc1-c1cccs1 | -27 | x | 7% | x | 17%
COc1cc(CN2CCCC(n3cc(C(=O)N4CCCC4)nn3)C2)cc(OC)c1 (stereo not drawn) | x | -12% | x | -15% | -9%
CCOc1ccc(Nc2cc(C)nc3ccc(C)cc23)cc1 | -74* | -27% | u | -23% | u
C=CS(=O)(=O)N(Cc1ccccc1Br)[C@H](CO)CC(C)C | -40 | 1.4µM* | 1%[8.37 µM] | u | 0%
Cc1ncc(CO)c(/C=N/NC(=O)c2ccc(Br)cc2)c1O | x | x | 9% | x | x
CSCc1ccc(C(=O)N2CCC(N3CCC(C(=O)NC(C)C)CC3)CC2)o1 | -64* | -2% | -9% | -13% | -18%
COc1ccccc1-c1c(C)nn2c(N3CCCCCC3)cc(C)nc12 | -96* | u | 13µM* | u | 28µM*
O=C(NCC1COc2ccccc2O1)c1cccc(S(=O)(=O)N2CCCCC2)c1 (stereo not drawn) | -22 | x | u | x | 12%
CC1(Cc2ccc(F)cc2)C(=O)Nc2c(Cl)cccc21 (stereo not drawn) | u | u | x | i | -22%
SMILES | HCMV antiviral | Vaccinia Venus | HCV inhibitor | Vaccinia mCherry | FMDV antiviral
COc1cc(NC(=O)COC(=O)/C=C/c2ccccc2Cl)cc(OC)c1 | -103* | -1% | -27% | -17% | -23%
COc1ccc(CCNC(=O)c2ccc(CS(=O)(=O)Cc3cccc(C)c3)o2)cc1OC | +! | -4% | 22µM* | -13% | 40µM*
Cc1cc(C)nc(-n2nc(C)cc2Nc2ccccc2)n1 | -66* | u | 10µM* | x | u
CCC(=O)Nc1ccc(C=C(C(C)=O)C(C)=O)cc1 | 80 | x | 14% | x | 20µM*
CN1C(=O)C(C)(C)c2cc(S(=O)(=O)NCC3CCC(C(=O)NCc4ccccc4)CC3)ccc21 (stereo not drawn) | 113 | -9% | -7% | -12% | -16%
Cc1ccccc1NC(=O)CSc1nc(=O)n(CCN2CCOCC2)c2c1CCC2 | -38 | -6%[7.34 µM] | x | 2%[7.34 µM] | -9%
CCCCOC(=O)NC1CCc2cc(OC)c(OC)c(OC)c2-c2ccc(SC)c(=O)cc21 (stereo not drawn) | -80* | u | -30% | i | 0%
COc1ccc(-c2nc(CSCC(=O)N3CCN(c4cccc(C)c4)C(C)C3)c(C)o2)cc1OC (stereo not drawn) | -18 | -25% | 10µM* | -13% | u
